# Data taken from PubChem BioAssay (NCI).
# This is part of a sample that, as a whole, favours compounds with a hit. Of some 83,000 tested, about 20% had one in any assay.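 Growth was measured after 48 h exposure to one concentration of compound in 96-well plates. Values under 10 count as active.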 A number with no mark means an inactive call. Activity calls are given as the source filed them.
# Assays:
# Assay in all cases: NCI-60 one-dose screen, 48 h (100 = growth as untreated, 0 = no growth, -100 = all killed)
# [1] = tested on: NCI-H23 lung; conditions: 10 µM
# [2] = tested on: HOP-92 NSCLC; conditions: 10 µM
# [3] = tested on: COLO 205 colon; conditions: 10 µM
# [4] = tested on: K-562 leukemia; conditions: 10 µM
# [5] = tested on: MDA-MB-231 breast; conditions: 10 µM
# [6] = tested on: LOX IMVI melanoma; conditions: 10 µM
# [7] = tested on: SK-MEL-28 melanoma; conditions: 10 µM
# [8] = tested on: UO-31 renal; conditions: 10 µM
# [9] = tested on: CCRF-CEM leukemia; conditions: 10 µM
# [10] = tested on: MOLT-4 leukemia; conditions: 10 µM
# [11] = tested on: SR leukemia; conditions: 10 µM
# [12] = tested on: HS 578T breast; conditions: 10 µM
# [13] = tested on: SW-620 colon; conditions: 10 µM
# [14] = tested on: MDA-MB-468 breast; conditions: 10 µM unless noted
# [15] = tested on: RXF 393 renal; conditions: 10 µM
# [16] = tested on: SNB-19 CNS; conditions: 10 µM
# [17] = tested on: U251 CNS; conditions: 10 µM
# [18] = tested on: IGROV1 ovarian; conditions: 10 µM
# [19] = tested on: NCI-H226 lung; conditions: 10 µM
Structure (SMILES),growth [1],growth [2],growth [3],growth [4],growth [5] [%],growth [6],growth [7],growth [8],growth [9],growth [10],growth [11],growth [12] [%],growth [13],growth [14],growth [15],growth [16],growth [17],growth [18],growth [19] [%]
COP(=O)(CC(F)(F)C(F)(F)F)OC,41.8%,-29.8% (active),-59.3% (active),10.9%,65.1,-63.5% (active),-58.1% (active),-81.8% (active),5.28% (active),5.72% (active),5.42% (active),75.3,-15.9% (active),-53.6% (active),–,–,–,–,–
O=C(/C=C/c1cccc(Br)c1)c1nc2ccccc2n1Cc1ccc(F)cc1,34%,19.3%,79.3%,5.36% (active),–,–,–,41.8%,-18.8% (active),3.41% (active),-7.31% (active),–,–,4.89% (active),6.83% (active),47.1%,-9.29% (active),40.4%,–
CC(C)N=C([Se])NC(=O)c1cccs1,-33.4% (active),88.3%,–,71%,–,–,–,12.4%,29.7%,15.4%,2.39% (active),–,–,64.4%,21.6%,4.61% (active),12.2%,1.76% (active),64.6
Cc1ccc2[nH]c(=S)n(-c3ccc(F)cc3)c(=O)c2c1,–,77.2%,134%,96.6%,93.1,92.7%,–,82.7%,86.3%,106%,103%,104,102%,92.1%,98.2%,–,–,–,97.6
